# This is a sample that favours compounds with a hit; in the whole collection about 3.6% have one here.
# HepG2 viability – qHTS for Inhibitors of TGF-b: Cytotox Counterscreen; Potency, µM (series often up to 46.1 µM), inactives show at the top dose activity change, negative = cytotoxicity, usual class: cytotoxic; AID 588856, 2011; 410,000 compounds, 0.76% hits; HepG2 CAGA-GFP viability, ATP luminescence, 18 h
#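 CellTiter-Glo luminescence gave cytotoxicity after 18 hours at 37 degrees C. The cells were HepG2 CAGA-GFP in 1% FBS DMEM, stimulated with 500 pg/mL TGF-beta after compound addition. %Activity was normalised to no-cell wells (complete cell-killing) and DMSO (no toxicity), and curves were fitted and classified.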
# TGFb inhibitor – qHTS for Inhibitors of TGF-b. HepG2 CAGA-GFP TGF-b/SMAD3 reporter, GFP fluorescence, 18 h; TGF-beta stimulated, 500 pg/mL final. Potency, µM (highest dose often 46.1 µM), for the others: at the top dose activity, negative = inhibition, hits mostly inhibitors. 410,000 compounds, 1.2% hits. AID 588855, 2011; further: on the % scale 0 is the no-effect control and ±100 the full control effect; nearly all actives have a fitted effect of over 65% in size
#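 Using HEPG2 CAGA-GFP reporter cells at 1000 cells/well, we pinned test compounds, stimulated with recombinant TGF-beta (500 pg/mL final) and measured total well GFP after 18 h.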
# Nrf2 activator – qHTS of Nrf2 Activators | AID 624171, 2012 | AREc32 ARE-luciferase reporter (MCF7-derived line), luminescence, 24 h | Potency, µM (titrated, usually from 46.1 µM), for the others: at the highest dose activation, most hits filed as activators | 410,000 compounds, 0.31% hits; further: % of control where 0% means no effect; nearly all actives have a fitted effect of over 65% in size
#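 Each well held 1000 AREc32 cells, which were incubated with compound for 24 hr at 37 deg C after overnight attachment, and ARE reporter activity was quantified by firefly luciferase luminescence.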
# Nrf2 inh – Nrf2 qHTS screen for inhibitors; A549 ARE-Fluc reporter, luciferase luminescence, 18-24 h; 360,000 compounds, 2.1% hits; Potency, µM (titrated, usually from 46 µM), without a hit: at the top dose activity change, negative = inhibition, usual class: inhibitors; further: on the % scale 0 is the no-effect control and ±100 the full control effect; nearly all actives have a fitted effect of over 60% in size
#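 Reporter: ARE-Fluc in A549. Exposure: 18-24 h, 37 °C, 5% CO2, 5% FBS OPTI-MEM. Readouts: fluorescent cytotoxicity (CellTiter-Fluor), then luminescent Nrf2 signal after BugLite.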
# A549 viability – Nrf2 qHTS screen for inhibitors: counterscreen for cytotoxicity | Potency, µM (doses to about 46 µM), without a hit: at the highest dose activity change, negative = cytotoxicity, hits mostly inhibitors | A549 ARE-Fluc cells, CellTiter-Fluor viability, 18-24 h | 390,000 compounds, 0.16% hits; further: on the % scale 0 is the no-effect control and ±100 the full control effect
#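 A549 ARE-Fluc cells in 5% FBS OPTI-MEM, 5000 cells/well, rested 2 h then exposed to compounds in concentration-response for 18-24 h at 37 °C. Viability by CellTiter-Fluor fluorescence (Ex 405/Em 525) after 30 min; luciferase luminescence (BugLite, 15 min, RT) read afterwards.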
# An asterisk follows results filed as active; ? = inconclusive; . = not tested or not shown. The call rests on the fitted dose curve; in most records, active means well fitted curve in the direction sought with a large enough effect; inconclusive means small, poorly fitted or top-dose-only effect, or another doubt; inactive means no such curve, though single readings can be large; an effect the other way counts as inactive or inconclusive. Potency means the concentration at half of the fitted maximal effect.
SMILES,HepG2 viability,TGFb inhibitor,Nrf2 activator,Nrf2 inh,A549 viability
Cc1cccc(CN2CCC(CNc3ncnc4onc(-c5ccc(Cl)cc5)c34)CC2)c1,-32%,?,0%,8%,2%
CCCC(=O)NC(=S)Nc1ccc(S(=O)(=O)Nc2ccc(OCC)cc2)cc1,-36%,0%,3%,7.3µM*,18µM*
CC1CCCCC1NC(=O)CSc1nncs1 (centres undefined),-2%,-8%,0%,-9%,-2%
COc1ccc(-c2onc(C)c2C)cc1S(=O)(=O)NC1CCC(C)CC1 (centres undefined),-19%,?,1%,21µM*,-24%
Cc1ccc(-c2nc3ccccc3[nH]2)cc1NC(=O)c1ccc2c(c1)OCO2,-31%,-19%,0%,-6%,-12%
Cc1ccc(-c2cc(-c3ccco3)c3c(N)c(C(=O)NN)oc3n2)cc1,48%,8%,5%,8.2µM*,-19%
Cc1cc(OC(=O)c2ccc(C(C)(C)C)cc2)c([N+](=O)[O-])c(=O)[nH]1,-32%,19%,0%,0%,-2%
CN(C)NC1=CC(=[N+]2CCCC2)CC(C)(C)C1,1%,20%,0%,-14%,3%
O=C(Nc1ccc2nc(SCC(=O)N3CCOCC3)sc2c1)c1cccc(Cl)c1,-75%,0%,0%,23µM*,?
Cc1cc(C(=O)COC(=O)c2ccccc2Br)c(C)n1CC1CCCO1 (centres undefined),-10%,-8%,-2%,28%,-3%
COc1ccc(NC(=O)c2oc3ccccc3c2C)c(OC)c1,6%,-8%,8%,?,-9%
CNC(=O)[C@H]1O[C@@H](n2cnc3c(NCc4cccc(I)c4)nc(Cl)nc32)[C@H](O)[C@@H]1O,7%,26%,0%,18µM*,-28%
CC(=O)Nc1cccc(N2C(=O)CC(N3CCC(C(=O)N4CCCCC4)CC3)C2=O)c1 (centres undefined),0%,7%,0%,4%,0%
O=C(NC(=S)Nc1ccccc1Cl)c1ccco1,-10%,-4%,13µM*,?,1%
CC1CCCN(C(=O)c2ccc(Br)c(S(=O)(=O)N3CCOCC3)c2)C1 (centres undefined),-7%,-8%,-1%,-4%,-10%
CC1CCC(NC(=O)c2ccc3c(c2)S(=O)(=O)c2ccccc2C3=O)CC1 (centres undefined),-30%,2%,4%,16µM*,-13%
COc1ccc(C2C(C#N)=C(N)OC3=C2C(=O)CC(C)(C)C3)c([N+](=O)[O-])c1OC (centres undefined),3%,-2%,9%,6%,0%
CCOc1ccccc1NC(=O)CSc1nncc2ccccc12,-7%,9%,29%,23µM*,-13%
COc1ccc(C(=O)Nc2ccc(S(=O)(=O)N3CCc4ccccc43)cc2)cc1,-37%,?,3%,15µM*,-10%
COc1ccccc1NC(=O)CSc1nnnn1-c1ccc2c(c1)OCO2,11µM*,-12%,0%,?,-1%
O=C(CCC(=O)N1CCCCCC1)Nc1ccc([N+](=O)[O-])cc1,3%,0%,2%,0%,-8%
CCCCC(CCCCl)C(=O)Nc1ccccc1 (centres undefined),20%,-6%,0%,-10%,-1%
O=[N+]([O-])c1ccc(NC(=S)NCCc2ccc(F)cc2)cc1,13µM*,?,8%,?,?
CC(C)CCC(CCNCc1ccccn1)c1ccc2c(c1)OCO2 (centres undefined),16µM*,?,-2%,19%,18%
O=S(=O)(c1ccc(NC(=S)N/N=C/c2c3ccccc3cc3ccccc23)cc1)N1CCOCC1,-24%,?,5%,9.2µM*,-7%
CCCn1nc(NC(=O)c2cccs2)c2cc3cc(C)ccc3nc21,2%,-4%,2%,16µM*,-16%
C(=N\Nc1nc(-c2ccccc2)cs1)/c1cccnc1,-17%,8%,11%,17%,-5%
